{
  "source": "PubChem BioAssay AID1476",
  "about": "(National Center for Advancing Translational Sciences (NCATS), 2009)",
  "note": "The whole screen tested about 200,000 compounds, of which about 4,500 (2.2%) were called active. Not shown: some 12% with an inconclusive outcome. Calls come from the whole dose curve; as a rule, active = well fitted inhibition curve with a large enough effect; inconclusive = small, poorly fitted or top-dose-only effect, or effect the other way; inactive = flat fitted curve, though single readings scatter. Many of the other results were omitted from the sample, so actives are more common in it than they were. Potency is the fitted concentration of half-maximal effect.",
  "data": [
    {"target": "Cruzipain (Trypanosoma cruzi) (UniProt P25779)", "sequence (P25779 123-467 limits assumed)": "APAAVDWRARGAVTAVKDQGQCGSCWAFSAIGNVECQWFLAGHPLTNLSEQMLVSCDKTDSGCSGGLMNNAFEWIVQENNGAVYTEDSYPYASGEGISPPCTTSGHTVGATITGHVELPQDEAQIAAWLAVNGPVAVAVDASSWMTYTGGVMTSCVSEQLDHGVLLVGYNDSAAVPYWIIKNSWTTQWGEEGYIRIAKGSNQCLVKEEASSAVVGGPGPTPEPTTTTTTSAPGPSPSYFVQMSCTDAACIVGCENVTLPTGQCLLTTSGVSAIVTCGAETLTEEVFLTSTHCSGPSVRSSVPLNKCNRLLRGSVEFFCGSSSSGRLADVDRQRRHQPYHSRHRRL", "experiment": "qHTS Assay for Promiscuous and Specific Inhibitors of Cruzain (without detergent); note: nearly all actives have a fitted effect of over 40% in size;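 for max response, negative = inhibition: plate controls were enzyme without inhibitor for no effect and buffer without enzyme for full effect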", "conditions": "purified cruzain, Z-FR-AMC fluorescence, no detergent", "method_in_brief": "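Detergent-free condition (0.00005% Triton X-100) in acetate buffer pH 5.5 with DTT. 1.5 nM enzyme and compound were pre-mixed 15 min, then 2 uM Z-FR-AMC substrate added; reaction progress from fluorescence change between first and third reads (60 s).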", "values": [
      {"smiles": "COc1cc(/C=N\\NC(=O)CNC(=O)c2cccc([N+](=O)[O-])c2)ccc1O", "max response, negative = inhibition": "6.36% (inactive)"},
      {"smiles": "Cc1cccc(C(=O)N2CCc3cc(CNC(=O)Cc4ccc(F)cc4)ccc32)c1", "max response, negative = inhibition": "-5.89% (inactive)"},
      {"smiles": "O=C(Nc1sc2c(c1-c1nc3ccccc3[nH]1)CCCC2)C1CC1", "Potency": "25.1 µM (active)"},
      {"smiles": "COc1ccc(CNC(=O)c2cc3c(=O)[nH]c4ccc(C)cc4c3s2)c(OC)c1", "max response, negative = inhibition": "8.63% (inactive)"},
      {"smiles": "O=C(CCCCn1c(=O)c2ccccc2n(CC(=O)Nc2cccc(C(F)(F)F)c2)c1=O)NCc1ccc2c(c1)OCO2", "max response, negative = inhibition": "16.7% (inactive)"},
      {"smiles": "C/C(=N\\NC(=O)Cc1ccc(F)cc1)c1ccc(F)cc1", "max response, negative = inhibition": "11.2% (inactive)"},
      {"smiles": "CC(C)NS(=O)(=O)c1ccc(OCC(=O)Nc2ccc3c(c2)OCCO3)cc1", "max response, negative = inhibition": "5.06% (inactive)"},
      {"smiles": "O=C(Cn1nnc(-c2ccccc2)n1)NCc1ccccc1", "max response, negative = inhibition": "3.66% (inactive)"},
      {"smiles": "COc1cc(OC)c(NC(=O)Cc2ccc(-n3c(C)nc4cccnc43)cc2)cc1Cl", "max response, negative = inhibition": "4.77% (inactive)"},
      {"smiles": "C/C(=N\\NC(=O)c1nc(C)cc(C)n1)c1ccccc1", "max response, negative = inhibition": "4.34% (inactive)"},
      {"smiles": "CCCCOc1ccc(C(=O)N2CC(=O)Nc3ccc(Br)cc3C2c2ccc(F)cc2)cc1", "note": "(stereo not given)", "Potency": "25.1 µM (active)"},
      {"smiles": "Cc1ccc(-n2c(SCC(=O)N/N=C/C=C/c3ccccc3[N+](=O)[O-])nc3ccccc3c2=O)cc1", "Potency": "25.1 µM (active)"},
      {"smiles": "COc1cccc(OCCn2c(-c3ccc(Br)cc3)nc3ccccc3c2=O)c1", "max response, negative = inhibition": "-14.8% (inactive)"},
      {"smiles": "Cc1cc(C)c2nc(NC(=O)c3ccc4c(c3)OCO4)sc2c1", "Potency": "10 µM (active)"},
      {"smiles": "O=C(Nc1ccc(O)c(-c2nc3ccccc3o2)c1)c1ccc(-c2cccc(Cl)c2)o1", "max response, negative = inhibition": "1.11% (inactive)"},
      {"smiles": "Cc1cc(C)c2nc(NC(=O)C3CCCO3)sc2c1", "note": "(stereo not given)", "max response, negative = inhibition": "0.42% (inactive)"},
      {"smiles": "CCn1c(SCC(=O)N/N=C/C=C/c2ccccc2[N+](=O)[O-])nnc1-c1ccccc1", "max response, negative = inhibition": "-1.88% (inactive)"},
      {"smiles": "Cc1nc(SCC(=O)Nc2ccc(C(=O)O)cc2)n[nH]1", "max response, negative = inhibition": "6.79% (inactive)"},
      {"smiles": "CCSc1nnc(NC(=O)c2ccc(C)cc2)s1", "Potency": "0.631 µM (active)"},
      {"smiles": "c1ccc2[nH]c(-c3nc4ccccc4[nH]3)nc2c1", "max response, negative = inhibition": "9% (inactive)"},
      {"smiles": "C/C(=N\\NC(=O)CNC(=O)C(c1ccccc1)c1ccccc1)c1ccc(C)cc1", "Potency": "12.6 µM (active)"},
      {"smiles": "Cc1occc1C(=O)Nc1nnc(-c2ccncc2)s1", "max response, negative = inhibition": "-3.11% (inactive)"},
      {"smiles": "Cc1ccc(NC(=O)Cc2ccc(NC(=O)N3CCCCc4ccccc43)cc2)cc1", "max response, negative = inhibition": "16.9% (inactive)"},
      {"smiles": "O=C1OC(c2ccc(Cl)cc2)=N/C1=C\\c1cccnc1", "max response, negative = inhibition": "-2.62% (inactive)"},
      {"smiles": "CC(=O)N1c2ccccc2CC1C(=O)N1CCN(c2ccc(F)cc2)CC1", "note": "(stereo not given)", "max response, negative = inhibition": "13.9% (inactive)"},
      {"smiles": "O=S(=O)(O)c1ccc(O)c2ncccc12.O=S(=O)(O)c1ccc(O)c2ncccc12.[Zn]", "Potency": "3.16 µM (active)"},
      {"smiles": "Cc1cccc(NC(=O)c2ccc3nc(C(C)C)oc3c2)c1C", "max response, negative = inhibition": "-5.86% (inactive)"},
      {"smiles": "CCCCCn1c(=O)[nH]c2cc(C(=O)NCCN(C)CCCC)ccc2c1=O", "max response, negative = inhibition": "2.28% (inactive)"},
      {"smiles": "Cc1cccc(C(=O)NCC(=O)OCC(=O)N2CC3(C)CC2CC(C)(C)C3)c1", "note": "(stereo not given)", "Potency": "12.6 µM (active)"},
      {"smiles": "Cc1ccccc1OCc1nc2c3cnn(-c4ccccc4F)c3ncn2n1", "max response, negative = inhibition": "-7.52% (inactive)"},
      {"smiles": "CCOC(=O)c1ccc2c(c1)N(Cc1cccc(OC)c1)C(=O)c1ccccc1S2(=O)=O", "max response, negative = inhibition": "-13.7% (inactive)"},
      {"smiles": "Cc1ccc(C(=O)Nc2nnc(-c3ccncc3)s2)o1", "max response, negative = inhibition": "-16.9% (inactive)"},
      {"smiles": "O=C(Nc1nc2ccccc2s1)c1ccc2c(c1)OCO2", "max response, negative = inhibition": "-5.87% (inactive)"},
      {"smiles": "N#Cc1ccc(-c2cccs2)nc1SCc1ccc(Br)cc1", "max response, negative = inhibition": "-6.69% (inactive)"},
      {"smiles": "CCC(CC)C(=O)N1CC(=O)Nc2ccc(Br)cc2C1c1ccccc1", "note": "(stereo not given)", "max response, negative = inhibition": "-0.646% (inactive)"},
      {"smiles": "CCCCOc1ccc(CNC(=O)c2ccc3c(c2)N(C)C(=O)C2CCCCN32)cc1", "note": "(stereo not given)", "max response, negative = inhibition": "13.9% (inactive)"},
      {"smiles": "COc1ccc(C(=O)N2CCC(c3nc4ccccc4o3)CC2)cc1", "max response, negative = inhibition": "14.3% (inactive)"},
      {"smiles": "COc1ccc(C(=O)Nc2nc(-c3ccc(S(=O)(=O)N4CCOCC4)cc3)cs2)cc1", "max response, negative = inhibition": "-19.9% (inactive)"},
      {"smiles": "COCC(=O)Nc1nnc(COc2ccccc2)s1", "max response, negative = inhibition": "2.8% (inactive)"},
      {"smiles": "COc1ccccc1C(=O)N1CC2(C)CC1CC(C)(C)C2", "note": "(stereo not given)", "max response, negative = inhibition": "16.4% (inactive)"},
      {"smiles": "CCOC(=O)c1[nH]c(C)c(CCC(=O)N2CCN(c3ccccc3)CC2)c1C", "max response, negative = inhibition": "6.86% (inactive)"},
      {"smiles": "Cc1ccc(S(=O)(=O)n2cnc3ccccc32)c(C)c1", "max response, negative = inhibition": "3.08% (inactive)"},
      {"smiles": "COc1ccc(Cc2nnc(NS(=O)(=O)Cc3ccccc3)s2)cc1", "max response, negative = inhibition": "-1.39% (inactive)"},
      {"smiles": "Cc1cc2c(c(=O)n1Cc1ccco1)C(c1ccccc1)C(C#N)=C(N)O2", "note": "(stereo not given)", "max response, negative = inhibition": "-4.14% (inactive)"},
      {"smiles": "CC(C)(C)C1CCC(=NNC(=O)c2ccc(Br)o2)CC1", "note": "(stereo not given)", "max response, negative = inhibition": "6.4% (inactive)"},
      {"smiles": "N#Cc1ccc(-c2ccc(Cl)cc2)nc1Oc1ccc(F)cc1", "Potency": "25.1 µM (active)"},
      {"smiles": "c1ccc2cc3c(NCCN4CCOCC4)ccnc3cc2c1", "Potency": "25.1 µM (active)"},
      {"smiles": "O=C(CSc1nc2ccccc2[nH]1)N/N=C/C=C\\c1ccccc1[N+](=O)[O-]", "max response, negative = inhibition": "10.4% (inactive)"},
      {"smiles": "COc1cc(/C=N/NC(=O)c2ccccc2)ccc1OS(=O)(=O)c1ccccc1", "max response, negative = inhibition": "-10.2% (inactive)"},
      {"smiles": "Cc1cc(C)cc(NC(=O)CSc2nc(=O)n(CCN3CCOCC3)c3c2CCC3)c1", "max response, negative = inhibition": "-7.74% (inactive)"},
      {"smiles": "CCN(CC)S(=O)(=O)c1ccc2c(c1)nc(CN(C)C(=O)Nc1ccc(Cl)cc1)n2C", "max response, negative = inhibition": "2.49% (inactive)"},
      {"smiles": "CN(c1ccccc1)c1ccc(/C=c2\\s/c(=C(/C#N)C(=O)C(C)(C)C)n(Cc3ccco3)c2=O)cc1", "Potency": "3.16 µM (active)"},
      {"smiles": "O=C(NCc1ccccc1)c1ccc2c(c1)nc1n2CCCCC1", "max response, negative = inhibition": "-10.7% (inactive)"},
      {"smiles": "CCc1cccc(C)c1NS(=O)(=O)c1ccc(-c2cc(C)no2)s1", "max response, negative = inhibition": "-2.03% (inactive)"},
      {"smiles": "COC(=O)c1cc(NC(=O)CCc2c(C)nc3c4c(C)cc(C)nc4nn3c2C)cc(C(=O)OC)c1", "max response, negative = inhibition": "-14.1% (inactive)"},
      {"smiles": "Cc1ccccc1C(=O)NNC(=O)CN1C(=O)c2ccccc2C1=O", "max response, negative = inhibition": "-8.81% (inactive)"},
      {"smiles": "Cc1ccc(OCCSc2nc(C)c(Cc3ccccc3)c(=O)[nH]2)cc1", "max response, negative = inhibition": "-1.11% (inactive)"},
      {"smiles": "Cc1ccc(CNC(=O)CCC(=O)N2CC(C)Sc3ccccc32)cc1", "note": "(stereo not given)", "max response, negative = inhibition": "3.17% (inactive)"},
      {"smiles": "CCOc1ccc(CNC(=O)c2ccc3c(c2)nnn3C2CCCC2)cc1", "max response, negative = inhibition": "-5.67% (inactive)"},
      {"smiles": "CCc1ccc(CN(Cc2ccco2)C(=O)COc2ccc(Cl)c(C)c2)cc1", "max response, negative = inhibition": "-28.4% (inactive)"}
    ]}
  ]
}
